Laboratory results from PubChem BioAssay AID1981 (Southern Research Specialized Biocontainment Screening …, 2009).
Hit rate of the full screen: of about 2,200 compounds, about 480 (22%) were called active. No rule for the calls is given here. Only a sample is shown. Entries with a potency or affinity are not part of this list.

Assay: S. Typhimurium GFP fluorescence dose response in modified counterscreen for PhoP regulon inhibitor project (AID 1981)
Settings: 4 h; series mostly up to 150 µM

Question: For `CCOC(=O)C1=NNC2(c3ccc(Cl)cc3)C(=O)N(c3cc(C)cc(C)c3)C(=O)C12` (configuration not stated), which outcome is on record?
Answer: inactive

Question: Which outcome does the source give for `CCn1nc(C(=O)OC(C(=O)c2c[nH]c3ccccc23)c2ccccc2)c2ccccc2c1=O` (configuration not stated) here?
Answer: inactive

Question: With `COc1cccc(/C=N/NC(=O)c2ccc(-c3ccccc3)cc2)c1O` as the compound, how does the outcome read?
Answer: inactive

Question: With `Cc1ccc(/C=N/NC(=O)Cn2cnc3ccccc32)o1` as the compound, how does the outcome read?
Answer: inactive

Question: Which outcome does the source give for `c1ccc2c(N3CCCCCC3)nc(-c3ccncc3)nc2c1` here?
Answer: inactive

Question: With `Brc1ccc(OCCn2ccnc2)cc1` as the compound, how does the outcome read?
Answer: inactive

Question: With `Oc1ccccc1-c1nc(/C=C/c2ccccc2)nn1-c1ccccc1` as the compound, how does the outcome read?
Answer: inactive

Question: For `Cc1cc(C)c(NC(=S)NC(=O)c2ccc(-c3ccccc3)cc2)c(C)c1`, which outcome is on record?
Answer: inactive

Question: For `CC(C)OC(=O)c1ccc(NC(=O)c2ccccc2)cc1`, which outcome is on record?
Answer: inactive

Question: With `O=C(Cc1cccs1)N(c1ccccc1)C1C=CS(=O)(=O)C1` (configuration not stated) as the compound, how does the outcome read?
Answer: inactive

Question: For `Oc1[nH]c(=S)sc1/C=C1\C(c2ccccc2)=Nc2ccccc21`, which outcome is on record?
Answer: inactive

Question: Which outcome does the source give for `Oc1ccc(Br)cc1-c1ccn[nH]1` here?
Answer: inactive

Question: Which outcome does the source give for `O=C(CSc1nc2ccccc2[nH]1)Nc1ccc(F)c(F)c1` here?
Answer: inactive

Question: With `Cc1ccc(O)c(-c2cc(-c3ccccc3C)[nH]n2)c1` as the compound, how does the outcome read?
Answer: inactive

Question: For `Clc1c(OCCCn2ccnc2)ccc2ccccc12`, which outcome is on record?
Answer: inactive

Question: With `Cc1ccc(C)n1-c1cc([N+](=O)[O-])ccc1-n1ccnc1` as the compound, how does the outcome read?
Answer: inactive

Question: For `CN(CCO)Cc1csc2ccc(Br)cc12`, which outcome is on record?
Answer: inactive

Question: For `O=C(Nc1cccc2ccccc12)OC1C=CS(=O)(=O)C1` (configuration not stated), which outcome is on record?
Answer: inactive

Question: For `CN(C)C=NC(=O)c1[nH]c2ccc(Cl)cc2c1-c1ccccc1`, which outcome is on record?
Answer: inactive

Question: Which outcome does the source give for `Cn1cnnc1SCC(=O)Nc1cccc(C(=O)O)c1` here?
Answer: inactive

Question: For `Cc1nnc(SC(C)C(=O)Nc2ccc(S(=O)(=O)N3CCCCCC3)cc2)s1` (configuration not stated), which outcome is on record?
Answer: inactive

Question: With `CCOC(=O)N1CCN(C(=O)c2cn(CC(C)C)c(=O)c3c2c2ccccc2n3C)CC1` as the compound, how does the outcome read?
Answer: inactive

Question: Which outcome does the source give for `CCOC(=O)c1cn(CC)c2cc(N3CCOCC3)c(F)cc2c1=O` here?
Answer: inactive

Question: With `N#CC1=C(S)N(c2ccccc2)C(c2ccc(-c3ccccc3Cl)o2)NC1=O` (configuration not stated) as the compound, how does the outcome read?
Answer: inactive

Question: For `Cc1ccc(O)c(-c2cc(-c3cccc(F)c3)n[nH]2)c1`, which outcome is on record?
Answer: inactive

Question: Which outcome does the source give for `Cc1ccc2nc(C)c(CN3CCN(c4ccc([N+](=O)[O-])cc4Cl)CC3)n2c1` here?
Answer: inactive

Question: With `O=S(=O)(Nc1ccc(Cc2ccncc2)cc1)c1ccc(Br)s1` as the compound, how does the outcome read?
Answer: inactive

Question: With `Nc1ccc2oc3ccc(N)cc3c(=O)c2c1` as the compound, how does the outcome read?
Answer: inactive

Question: Which outcome does the source give for `Nc1ccc2oc(=O)c3ccccc3c2c1` here?
Answer: inactive

Question: Which outcome does the source give for `COc1ccc(-n2ncc(S(=O)(=O)c3ccccc3)c2-c2ccc(Cl)cc2)cc1` here?
Answer: inactive

Question: With `COc1ccc2nc(SCC(=O)N(C)C3CCCCC3)c(C#N)cc2c1` as the compound, how does the outcome read?
Answer: inactive

Question: Which outcome does the source give for `CCCn1c(SCC(=O)NCCc2ccccc2)nnc1-c1cccnc1` here?
Answer: inactive
